Test results taken from article PMC5540273 (PLoS ONE, 2017).

What was measured:
Conditions in all cases: concentration: 1 μM, replicates: in singlicate; n = 1
MAP4K2 = test system: MAP4K2
MAP4K3 = test system: MAP4K3
MAP4K4 = test system: MAP4K4
MAP4K5 = test system: MAP4K5
MAPKAPK2 = test system: MAPKAPK2
MAPKAPK5 = test system: MAPKAPK5
MARK1 = test system: MARK1
MARK2 = test system: MARK2
MARK3 = test system: MARK3
MARK4 = test system: MARK4
MAST1 = test system: MAST1
MEK1 = test system: T1, MEK1
T1 construct: gene MAP2K1

MEK2 = test system: T2, MEK2
T2 construct: gene MAP2K2

MEK3 = test system: T3, MEK3
T3 construct: gene MAP2K3

MEK4 = test system: T4, MEK4
T4 construct: gene MAP2K4

MEK5 = test system: T5, MEK5
T5 construct: gene MAP2K5

MEK6 = test system: T6, MEK6
T6 construct: gene MAP2K6

MELK = test system: MELK
MERTK = test system: MERTK
MET = test system: MET
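Note: KINOMEscan kinase panel screen.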

SMILES | %Inh (MAP4K2) | %Inh (MAP4K3) | %Inh (MAP4K4) | %Inh (MAP4K5) | %Inh (MAPKAPK2) | %Inh (MAPKAPK5) | %Inh (MARK1) | %Inh (MARK2) | %Inh (MARK3) | %Inh (MARK4) | %Inh (MAST1) | %Inh (MEK1) | %Inh (MEK2) | %Inh (MEK3) | %Inh (MEK4) | %Inh (MEK5) | %Inh (MEK6) | %Inh (MELK) | %Inh (MERTK) | %Inh (MET)
COc1ccc(-c2coc3ccc(-c4nnc(C)o4)cc23)cc1 | 0% | 0% | 0% | 0% | 0% | 0% | 100% | 30% | 0% | 100% | 0% | 0% | 4% | 0% | 1% | 0% | 0% | 0% | 8% | 0%
Cn1cncc1C(=O)NC1CCN(c2ccnc(Nc3ccc(F)cc3)n2)C1 (centres unmarked) [GSK1379717] | 0% | 0% | 7% | 30% | 4% | 0% | 0% | 0% | 0% | 0% | 0% | 0% | 0% | 11% | 28% | 3% | 0% | 0% | 5% | 0%
CSc1ccc(-c2nc3n(c2-c2ccncc2)CCC3)cc1 [SKF-105561] | 0% | 0% | 1% | 0% | 10% | 22% | 0% | 16% | 0% | 0% | 16% | 1% | 25% | 18% | 0% | 22% | 0% | 18% | 0% | 0%
CNCc1ccc2nc(NC(=O)c3ccc(C(C)(C)C)cc3)cn2c1 | 22% | 0% | 0% | 0% | 0% | 5% | 0% | 0% | 9% | 4% | 50% | 32% | 27% | 8% | 30% | 34% | 11% | 0% | 5% | 6%
Fc1ccc(-c2nc[nH]c2-c2ccncc2)cc1 [SB-217360] | 0% | 2% | 10% | 0% | 0% | 0% | 12% | 4% | 0% | 30% | 0% | 36% | 58% | 32% | 6% | 66% | 0% | 0% | 19% | 0%
O=C(Nc1n[nH]c2nc(-c3cccs3)c(Br)cc12)C1CC1 [SB-735297] | 0% | 0% | 0% | 0% | 0% | 10% | 1% | 0% | 20% | 6% | 26% | 0% | 0% | 34% | 99.3% | 68% | 0% | 15% | 15% | 0%
CS(=O)(=O)CCNCc1nc(-c2ccc3ncnc(Nc4ccc5c(cnn5Cc5ccccc5)c4)c3c2)cs1.Cl.Cl [GW569716] | 0% | 9% | 0% | 0% | 19% | 0% | 0% | 0% | 0% | 0% | 32% | 0% | 0% | 0% | 0% | 99.6% | 0% | 0% | 0% | 0%
COc1ccc(Nc2nccc(NCCNC(=O)Nc3cc(C)ccc3C)n2)cc1 [GSK1379899] | 0% | 3% | 16% | 26% | 15% | 0% | 0% | 0% | 0% | 9% | 0% | 0% | 0% | 0% | 0% | 66% | 0% | 0% | 11% | 0%
Cc1ccc(NC(=O)Nc2ccc(Cl)cc2)cc1-c1ccc(C(=O)Nc2ccncc2)cc1 [GSK1398472] | 0% | 0% | 5% | 6% | 19% | 0% | 0% | 0% | 0% | 1% | 0% | 0% | 0% | 0% | 26% | 11% | 0% | 0% | 0% | 0%
CC(=O)c1c(C)c2cnc(Nc3ccc(N4CCNCC4)cn3)nc2n(C2CCCC2)c1=O | 0% | 17% | 0% | 0% | 0% | 0% | 6% | 0% | 0% | 13% | 0% | 0% | 0% | 0% | 0% | 1% | 0% | 5% | 0% | 0%
